In PubChem BioAssay (Tox21) one finds Potency data, which are given here for 40 compounds.

Records with an inconclusive call do not appear. Entries that show only a call come without a potency. The source made the active and inactive calls. Calls come from the whole dose curve.

This test can be described thus: qHTS assay to identify small molecule agonists or antagonists of the thyroid stimulating hormone receptor (TSHR) signaling pathway - wild type cell line counter screen (AID 1259384). To be noted: HEK293 wild type, cAMP HTRF counter-screen; series mostly up to 92.4 µM. The text has this: U.S. Tox21 Program National Center for Advancing Translational Sciences [NCATS] NIH Chemical Genomics Center [NCGC] U.S. Environmental Protection Agency [EPA] National Institutes of Environmental Health Sciences [NIEHS] National Toxicology Program [NTP] U.S. Food and Drug Administration [FDA] Tox21 Assay Overview: TSHR is the receptor for thyrotropin (thyroid stimulating hormone or TSH), a member of the glycoprotein hormone family. TSH is released by the anterior pituitary gland and is the main regulator of thyroid gland growth and development. Upon binding circulating thyrotropin, a G-protein signal cascade activates adenylyl cyclase and […] cAMP concentration is increased. cAMP is a key second messenger involved extensively in cellular signal transduction pathways associated with the majority of G-protein coupled receptors (GPCRs). The activation of these GPCRs by neurotransmitters, lipids, nucleotides, peptides and hormones results in the activation or the inhibition of plasma membrane-bound adenylate cyclase through heterotrimeric G-proteins. A cell-based TSHR-Hek293 assay can be used to identify TSHR agonists. To eliminate the false positive compounds identified from screening a cell-based TSHR-Hek293 cell line, cAMP assay in a wild type Hek293 cells was used as a counter screening.
Tox21 Assay Protocol Summary: Hek293 cells (wild type) were dispensed at 800 cells/4 uL/well in 1536-well white plates using a Multidrop dispenser. After the assay plates were incubated at a 37 C/5% CO2 incubator for 18 hrs, 23 nL of compounds dissolved in DMSO, positive controls or DMSO only was transferred to the assay plate by a pin tool, followed by 1 ul medium containing Ro20-1724. After 30 min of incubation at room temperature, 2.5 ul/well of cAMP-d2 and 2.5 ul/well of anti-cAMP-cryptate were added respectively into the assay plates using a Flying Reagent Dispenser. The plates were incubated at room temperature for 1 hr. The fluorescence intensity in the plates was measured using an Envision plate reader. Each test compound was measured at 15 concentrations and in triplicates.
With `CCCCCCC(O)CCCCCCCCCCC(=O)O` (stereo not given), the Potency result is “inactive”. Next, `Oc1c(Cl)cc(Cl)cc1Sc1cc(Cl)cc(Cl)c1O`: “inactive”; `Nc1nc(=S)c2[nH]cnc2[nH]1`: “inactive”. `CO[Si](OC)(OC)c1ccccc1`: the Potency entry was “inactive”.

For the compound `O=C(O)c1cccc(C(=O)O)c1`, the Potency result was “inactive”.

On to `CCN(CC)C(=S)SSC(=S)N(CC)CC`, for which the Potency entry was “inactive”. As for `C1COC(NC(C2CC2)C2CC2)=N1`, the Potency entry was “inactive”. Regarding `C=C(C)C1CC=C(C)C(OC(C)=O)C1` (stereo not given), the Potency entry is “inactive”. Next, `CN(C)c1ccc(C(=C2C=CC(=[N+](C)C)C=C2)c2ccccc2)cc1`: “inactive”. As to `O=C(O)CP(=O)(O)O`, the Potency result is “inactive”. For `O=S(=O)(O)c1ccc2nc(-c3ccccc3)[nH]c2c1` the value was “inactive”; for `O=C(OCc1ccccc1)c1ccc(O)cc1`, “inactive”. Regarding `CC(C)(O)CCC(C)(C)O`, the Potency result was “inactive”. For `CNCCC(Oc1ccc(C(F)(F)F)cc1)c1ccccc1` (stereo not given) the value was “inactive”; for `CN1C(=O)c2ccc([N+](=O)[O-])cc2C1=O`, “inactive”; for `CC1COc2c(N3CCN(C)CC3)c(F)cc3c(=O)c(C(=O)O)cn1c23` (stereo not given), “inactive”. In the case of `OCC(CO)N[C@H]1C[C@](O)(CO)[C@@H](O)[C@H](O)[C@H]1O`, the Potency result is “inactive”.

With `CCC(=O)/C=C/C1C(C)=CCCC1(C)C` (stereo not given), the Potency result was “inactive”. Regarding `CCOc1ccccc1C(N)=O`, the Potency result is “inactive”.

As to `Cc1cc(Cc2cc(C)cc(C(C)(C)C)c2O)c(O)c(C(C)(C)C)c1`, the Potency result is “inactive”. For `O=C1OC2(c3ccc(O)cc3Oc3cc(O)ccc32)c2ccccc21` the value was “inactive”. Next, `COc1nc(C)nc(Cl)c1NC1=NCCN1`: “inactive”; `CC(COc1ccccc1)N(CCCl)Cc1ccccc1` (stereo not given): “inactive”; `CC(N)=O`: “inactive”. Next, `c1ccc2c(c1)CCCC2C1=NCCN1` (stereo not given): “inactive”; `Cc1cccc([N+](=O)[O-])c1C(=O)O`: “inactive”.

For `CCCCCCCCCCCC[N+](C)(C)C`, the Potency entry was “inactive”. In the case of `C=CS(=O)(=O)O`, the Potency result is “inactive”. Next, `c1ccc2n[nH]nc2c1`: “inactive”; `CCOC(=O)C(C)C(C)=O` (stereo not given): “inactive”; `O=C(O)c1cc(Cl)cc(Cl)c1`: “inactive”.

Take `NCCCCCC(=O)O`: the Potency entry was “inactive”. For `CCC(C)(C)C(=O)O[C@H]1C[C@@H](C)C=C2C=C[C@H](C)[C@H](CC[C@@H]3C[C@@H](O)CC(=O)O3)[C@H]21` the value was “inactive”; for `COc1ccc(CCN2CCC(Nc3nc4ccccc4n3Cc3ccc(F)cc3)CC2)cc1`, “inactive”.

In the case of `CCCNC(C)C(=O)Nc1ccccc1C` (stereo not given), the Potency result is “inactive”. For `O=Cc1ccc(Cl)cc1` the value was “inactive”. Next, `CNC1(C)C2CCC(C2)C1(C)C` (stereo not given): “inactive”; `N[C@@H]1CONC1=O`: “inactive”.

On to `CCN(CC)C(=O)Nc1ccc(OCC(O)CNC(C)(C)C)c(C(C)=O)c1` (stereo not given), for which the Potency entry was “inactive”.

Consider `CCN(CC)CCOc1ccc(/C(=C(\Cl)c2ccccc2)c2ccccc2)cc1`, for which the Potency result is “inactive”.
